In PubChem BioAssay AID624273 (Broad Institute, 2012):
About 230 (23%) of roughly 1,000 compounds were called active. Roughly 1% stayed inconclusive and do not appear here. No rule for the calls is given here. The list shows a part of the results. Where a call stands in place of a potency, no number is given. Potency and affinity values are given separately.

biological target: Long-chain-fatty-acid--AMP ligase FadD28 (Mycobacterium tuberculosis (strain ATCC 25618 / H37Rv)) (UniProt P9WQ59); assay: inhibitors of FadD28 bisubstrate probe binding, dose response, biochemical, fluorescence polarization, cherry-pick (AID 624273); conditions: series mostly up to 50 µM
Sequence (P9WQ59 whole entry, looked up): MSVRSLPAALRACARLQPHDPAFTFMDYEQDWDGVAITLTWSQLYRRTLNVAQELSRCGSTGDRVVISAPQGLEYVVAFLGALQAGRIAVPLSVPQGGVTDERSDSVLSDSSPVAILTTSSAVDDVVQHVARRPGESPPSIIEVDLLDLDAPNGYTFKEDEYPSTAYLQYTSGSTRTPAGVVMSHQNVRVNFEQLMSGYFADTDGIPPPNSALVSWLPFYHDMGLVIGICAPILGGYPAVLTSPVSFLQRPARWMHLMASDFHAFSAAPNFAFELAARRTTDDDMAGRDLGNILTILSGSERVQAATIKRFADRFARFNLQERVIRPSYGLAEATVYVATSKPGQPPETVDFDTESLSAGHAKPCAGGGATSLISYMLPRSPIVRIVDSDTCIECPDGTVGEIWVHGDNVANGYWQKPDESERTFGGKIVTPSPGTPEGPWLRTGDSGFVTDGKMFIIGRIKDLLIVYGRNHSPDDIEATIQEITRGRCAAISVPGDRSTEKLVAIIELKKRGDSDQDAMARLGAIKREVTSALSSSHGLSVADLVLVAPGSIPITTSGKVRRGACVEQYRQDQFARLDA

Row | Compound | outcome
1 | C[C@@H]1CN([C@H](C)CO)C(=O)c2cc(NC(=O)Nc3ccc(C(F)(F)F)cc3)ccc2O[C@H]1CN(C)S(=O)(=O)c1ccccc1 | inactive
2 | N#CCCN(CCC#N)C(=O)C1c2ccccc2Oc2ccccc21 | inactive
3 | CCCCCCn1cc(C(=O)O)c(=O)c2cc(F)c(N3CCN(C)CC3)cc21 | inactive
4 | O=C(NNC(=O)C1CC=CCC1)c1ccccc1Cl (stereo not given) | inactive
5 | COc1ccc(CCNC(=O)CSc2nc3[nH]ncc3c(=O)n2-c2ccc(Cl)cc2Cl)cc1OC | inactive
6 | O=C(CSc1nnc(CNc2ccc(Cl)cc2)o1)Nc1nc2c(s1)CCCC2 | inactive
7 | COCC(C)N=Cc1c(O)[nH]c2ccccc12 (stereo not given) | inactive
8 | CC1=C(C(=O)OCCCBr)C(c2ccc3c(c2)OCO3)NC(=O)N1 (stereo not given) | inactive
9 | CN1CC(C(=O)c2ccc(Cl)cc2)C(c2ccc(N(C)C)cc2)C1 (stereo not given) | inactive
10 | CC(=O)Oc1ccc(-c2nc(-c3cccnc3)no2)cc1 | inactive
11 | COc1ncnc(-c2ccccc2)c1-c1ccccc1 | inactive
12 | COCC(=O)Nc1ccc(Br)cc1C | inactive
13 | COc1ccc(/C=C2\SC(=O)N(CC(=O)Nc3ccccc3O)C2=O)cc1OC | inactive
14 | COc1cc(/C=N/n2c(COc3ccccc3)n[nH]c2=S)cc(OC)c1OC(C)=O | inactive
15 | O=C(CN1C(=O)/C(=C/c2ccco2)SC1=S)NC1CCS(=O)(=O)C1 (stereo not given) | inactive
16 | COc1ccc(C(=O)Nc2ccncc2)cc1OC | inactive
17 | O=C(NCCS(=O)(=O)N1CCN(c2cccc(Cl)c2)CC1)c1cc(=O)c2ccccc2o1 | inactive
18 | COc1cc2cc(C(N)=O)c(N)nc2cc1OC | inactive
19 | Cc1nc(-c2cccs2)ccc1C(=O)O | inactive
20 | O=[N+]([O-])c1cccc(/C=N/n2c(C3CCCCC3)n[nH]c2=S)c1 | inactive
21 | COCCCNC(=S)N/N=C/c1cccc(OC)c1O | inactive
22 | CC1CCN(S(=O)(=O)c2ccc(C(=O)Nc3nnc(C4=COCCO4)o3)cc2)CC1 | inactive
23 | O=C(COC(=O)c1cccc(S(=O)(=O)N2CCCC2)c1)Nc1cccc(Br)c1 | inactive
24 | CCN(CC)S(=O)(=O)c1ccc(NC(=O)COC(=O)c2ccc(Br)o2)cc1 | inactive
25 | O=C(CSc1nnnn1-c1ccccc1)Nc1nsc(-c2ccc(Cl)cc2)n1 | inactive
26 | Cc1cc(S(=O)(=O)N(Cc2cccs2)Cc2ccccc2F)ccc1-n1cnnn1 | inactive
27 | CCNS(=O)(=O)c1cc(OC)c(Cl)cc1OC | inactive

Row | Compound | outcome
28 | O=C(Nc1nc(COc2ccccc2)cs1)c1ccccc1F | inactive
29 | COc1ccc(CNC(=O)CN(Cc2ccc(OC)cc2)C(=O)CCC(=O)Nc2nccs2)cc1 | inactive
30 | COc1cc(Cl)ccc1NC(=O)COc1ccccc1C(=O)N1CCN(c2ccc(O)cc2)CC1 | inactive
31 | CCCN1C(=O)c2ccccc2NC1c1ccc(Cl)cc1 (stereo not given) | inactive
32 | CC(=O)c1cccc(NC(=O)CN(c2cccc(F)c2)S(C)(=O)=O)c1 | inactive
33 | COc1cccc(CNC(=O)CN(C)S(=O)(=O)c2cnc[nH]2)c1 | inactive
34 | COc1ccc(CNC(=O)COc2ccc(OC)cc2)cc1 | inactive
35 | COc1cccc(-c2cc(C(=O)Nc3ccncc3)c3ccccc3n2)c1 | inactive
36 | COc1cnc(-c2cccc(C(F)(F)F)c2)c(NC(=O)c2cc3ccccc3s2)n1 | inactive
37 | CCOc1ccc(N=Nc2c(C)[nH]n(-c3ccccc3)c2=O)cc1 | inactive
38 | O/N=C1\CC/C(=N\O)c2nn(-c3ccccc3Cl)nc21 | inactive
39 | O=C(CN1C(=O)NC2NC(=O)NC21)NC1CCCCC1 (stereo not given) | inactive
40 | Cc1ccc(C(=O)COC(=O)c2cccc(NC(=O)c3ccc([N+](=O)[O-])cc3[N+](=O)[O-])c2)cc1 | inactive
41 | COc1ccc(C(=O)/C(C#N)=N/Nc2cccc([N+](=O)[O-])c2)cc1 | inactive
42 | N#Cc1c(-c2ccccc2)c(-c2ccccc2)nn(CC(=O)NNC(=O)Nc2ccc(Cl)c(Cl)c2)c1=O | inactive
43 | N/C(=N\OC(=O)COc1ccc2ccccc2c1)c1ccncc1 | inactive
44 | COC(=O)c1c(-c2ccc(C)cc2)csc1NC(=O)C1CC=CCC1C(=O)O (stereo not given) | inactive
45 | Cc1ccc([N+](=O)[O-])cc1N=Nc1c(-c2ccc([N+](=O)[O-])cc2)[nH]n(C(N)=S)c1=O | inactive
46 | CCc1noc(C)c1C(=O)Nc1cc(S(=O)(=O)N2CCOCC2)ccc1OC(C)C | inactive
47 | CCOC(=O)N1CCN(C2CC(=O)N(c3ccc(F)cc3)C2=O)CC1 (stereo not given) | inactive
48 | C[C@@H]1CN([C@H](C)CO)C(=O)c2cc(NC(=O)Nc3ccc(C(F)(F)F)cc3)ccc2O[C@H]1CN(C)S(=O)(=O)c1ccc(Cl)cc1 | inactive
49 | Cc1cc(=O)oc2c(CN3CCN(CCO)CC3)c(O)ccc12 | inactive
50 | O=C(NNC(=O)c1ccc([N+](=O)[O-])cc1)c1ccc(NS(=O)(=O)c2cccs2)cc1 | inactive
51 | Cc1cccc(C(=O)NNS(=O)(=O)c2ccc(F)cc2)c1O | inactive
52 | COc1cc(NC(=O)COC(=O)CC2CC3CCC2C3)cc(OC)c1 (stereo not given) | inactive
53 | CCSc1ccccc1C(=O)Nc1cc(C)on1 | inactive
54 | COc1cccc(C(=O)OCC(=O)NC(=O)NC2CCCC2)c1O | inactive

Row | Compound | outcome
55 | COC(=O)c1cc(C(=O)OCC(=O)NC2CCCC2)cc([N+](=O)[O-])c1 | inactive
56 | CC(=O)NC(CCS(C)(=O)=O)C(=O)N1CCc2ccccc21 (stereo not given) | inactive
57 | COc1cccc(OCc2cc(C(=O)N(C)CCOc3ccc(C)cc3)no2)c1 | inactive
58 | CC(C)=NOc1cc(NC(=O)CCl)cc([N+](=O)[O-])c1 | inactive
59 | C/C(=N\NC(=O)COc1ccccc1)c1ccc(O)cc1 | inactive
60 | Nc1nnnn1/N=C/c1cc(Cl)cc(Cl)c1O | inactive
61 | O=C(O)Cn1c2ccccc2c2n[nH]c(=S)nc21 | inactive
62 | CCOC(=O)c1cc(NC(=O)c2ccc(Cl)cc2)c(=O)n2c1oc1ccc(Cl)cc12 | inactive
63 | S=c1nc[nH]c2c1sc1nc(-c3ccccc3)c3c(c12)CCCC3 | inactive
64 | CCn1c(SCC(=O)Nc2ccc(N3CCOCC3)cc2)nnc1-c1ccncc1 | inactive
65 | Cc1ccc(C)c(NS(=O)(=O)c2ccc(NC(=O)CSc3ccc(Cl)cc3)cc2)c1 | inactive
66 | Cc1ccc(OCc2nc(-c3ccccn3)no2)cc1 | inactive
67 | COc1ccc(CCNC(=O)c2ccc(NS(=O)(=O)c3ccc4[nH]c(=O)[nH]c4c3)cc2)cc1 | inactive
68 | COc1ccc(CCNC(=O)c2ccccc2NS(=O)(=O)c2c(F)cccc2F)cc1 | inactive
69 | CCC(C)(C)NC(=O)CN(C(=O)CCC(=O)Nc1nccs1)c1ccc2c(c1)OCO2 | inactive
70 | COc1ccc(COc2ccc3c(C)cc(=O)oc3c2)cc1 | inactive
71 | CCOC(=O)c1ccc(NC(=O)c2nc[nH]c2C(=O)N(CC)CC)cc1 | inactive
72 | Cc1ccc(S(=O)(=O)N(C)CC(=O)OCC(=O)NC(=O)Nc2ccc3c(c2)OCCO3)cc1 | inactive
73 | COc1ccc(S(=O)(=O)N2CCC(C(=O)NCCC(=O)NCc3ccncc3)CC2)cc1 | inactive
74 | O=C(NCc1ccc(F)cc1)C(Cc1ccccc1)NS(=O)(=O)c1cccs1 (stereo not given) | inactive
75 | Cc1ccc(C)c(NC(=O)C(CC(=O)O)Cc2ccccc2)c1 (stereo not given) | inactive
76 | COC(=O)[C@H](Cc1ccccc1)NC(=O)NCc1ccc(C)cc1 | inactive
77 | O=C(NC(Cc1ccccc1)C(=O)O)C1CCN(S(=O)(=O)c2ccccc2C(F)(F)F)CC1 (stereo not given) | inactive
78 | C[C@H](CO)N1C[C@H](C)[C@H](CN(C)S(=O)(=O)c2cn(C)cn2)Oc2ccc(NC(=O)Nc3ccc(C(F)(F)F)cc3)cc2CC1=O | inactive
79 | NC(Cc1ccccc1)c1nn[nH]n1 (stereo not given) | inactive
80 | CN1CCN(NC(=O)c2ccc(S(=O)(=O)N3CCCCCC3)cc2)CC1 | inactive
81 | CC(=O)c1ccc(Oc2cc(-c3ccccc3)nc(-c3ccccc3)n2)cc1 | inactive

Row | Compound | outcome
82 | O=C(O)c1cc2ccccc2cc1Nc1ccccc1 | inactive
83 | CCN(CC)CCCn1c(=S)[nH]c2cc(Cl)ccc2c1=O | inactive
84 | COC1=CC(=O)OC(CCc2ccc3c(c2)OCO3)C1 (stereo not given) | inactive
85 | Cc1ccc(C(=O)n2nc(C#N)c(C#N)c2N)cc1 | inactive
86 | CC(=O)N1CCN(c2ccc(NC(=O)c3ccc(C(C)(C)C)cc3)cc2)CC1 | inactive
87 | N#Cc1ccc(OCC(=O)OCC(=O)Nc2ccc(N3CCOCC3)cc2)cc1 | inactive
88 | O=C(Sc1ccc(Cl)cc1)c1ccccn1 | inactive
89 | Cn1c(N)c(S(=O)(=O)N2CCN(c3ccccc3Cl)CC2)c(=O)n(C)c1=O | inactive
90 | O=[N+]([O-])c1ccc(N2CCCCCC2)c2nonc12 | inactive
91 | CCc1c(C)sc(NC(=O)C2CC2c2ccccc2)c1C(N)=O (stereo not given) | inactive
92 | O=C(/C=C/c1ccc([N+](=O)[O-])cc1)/C=C/c1ccco1 | inactive
93 | Cc1c(C(=O)C(=O)N2c3ccccc3CC2C)c2ccccc2n1C (stereo not given) | inactive
94 | C=CCn1c(C)csc1=Nc1ccc(C(C)=O)cc1 | inactive
95 | O=C(c1cccc(S(=O)(=O)N2CCN(c3ccccc3)CC2)c1)N1CCCCCCC1 | inactive
96 | Cc1ccccc1-c1nnc(-c2cccc3ccccc23)o1 | inactive
97 | COc1ccc(C)cc1NC(=O)CSc1nnc(-c2ccc(Br)cc2)o1 | inactive
98 | CCc1cccc(NC(=O)COC(=O)/C=C/c2cccs2)c1 | inactive
99 | COc1ccc(C(=O)c2ccsc2N)cc1 | inactive
100 | Cc1ccc(OCCCN2CCOCC2)cc1 | inactive
101 | Cc1ccc(S(=O)(=O)/N=C2\C=C(Nc3ccc(O)cc3)C(=O)c3ccccc32)cc1 | inactive
102 | CCc1nnc(NC(=O)CSc2ncnc3c2oc2ccccc23)s1 | inactive
103 | O=C(CSc1nnc(Cc2ccccc2)n1-c1ccccc1)NNC(=O)Cc1ccccc1 | inactive
104 | O=C(COC(=O)c1cc(S(=O)(=O)Nc2ccccc2Cl)ccc1O)Nc1nc2ccccc2s1 | inactive
105 | O=C(COC(=O)c1ccc(NS(=O)(=O)c2cccs2)cc1O)Nc1nc2ccccc2s1 | inactive
